Shown are actives, neighbours in structure and some others; about 2.4% of the full set was active somewhere.
MITF act: activators of MITF-driven TRPM1 promoter activity in SK-MEL-5 cells; activation, % at 12.5 µM; SK-MEL-5 TRPM1-promoter luciferase, 24 h; % of positive control, neutral wells = 0; 300,000 tested, 0.75% active;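 active means mean activation of at least 80% with every replicate also reaching 80%; inconclusive means mean reaches 80% but some replicate falls short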;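 further: 0% = neutral control wells and 100% = parthenolide positive control wells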
Dyrk1A ADPGlo: inhibitors of rat Dyrk1A kinase; Q63470; ADP-Glo luminescence, NFATc1 peptide; inhibition, % at 12.5 µM; 310,000 tested, 0.43% active; AID 504441;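 further: plate controls were vehicle with enzyme for no effect and no enzyme for full effect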
INS-1E GSIS act: GLuc luminescence reporter in INS-1E cells, primary screen for activators of glucose-dependent secretion of insulin; INS-1E GLuc reporter insulin secretion, 2-3 h; activation, % at 16.6 µM; 370,000 tested, 0.61% active; AID 743287;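 active means lowest replicate activation of at least 40%, so every replicate reaches that level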;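 further: 0% = median of neutral control wells and 100% = median of IBMX positive control wells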
NSD2 HMT inh: blocks human histone methyltransferase NSD2. 310,000 tested, 0.54% active. inhibition, % at 12.5 µM. NSD2 peptide methylation, AlphaScreen, 120 min. O96028
Wnt act: activates Wnt/beta-catenin signaling in a reporter cell assay; 300,000 tested, 1.2% active; activator, plate reader; activation, % at 9.35 µM; in the data active means activation above about 30%, passing the limit was not always enough; inconclusive means no clear call, values can overlap the other calls;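 further: 0% = neutral control wells and 100% = positive control wells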
miR122 inh: inhibitors of miR-122 in Huh7 cells | Huh7 miR-122 Renilla luciferase sensor, 48 h; neutral wells = 0, positive control = 100 | activation (reporter increase), % at 12.5 µM | 340,000 tested, 0.3% active;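 active means mean replicate activation score at least 90 and every replicate individually at or above 90; inconclusive means only one of the two criteria met; inactive means neither criterion met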;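 further: higher luciferase means less miR-122 activity so hits act as miR-122 inhibitors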
Starred values were filed as active, the others as inactive; u = inconclusive; x = no result given; [ ] = another dose, or the depositor's remark. Unless noted, no stated cut-off is given here; in the data, active means inhibition above about 50%; inactive means the rest.

SMILES	MITF act	Dyrk1A ADPGlo	INS-1E GSIS act	NSD2 HMT inh	Wnt act	miR122 inh
COc1ccc(CN(C)C(=O)Cn2ccsc2=N)cc1OC	6	-1	4	3	1	x
Clc1ccc(OCc2noc(-c3ccsc3)n2)c(Cl)c1	x	-3	-5	-3	65*	x
Cc1noc(C)c1S(=O)(=O)Nc1ccc2c(c1)C(=O)N([C@H](C)CO)C[C@H](C)[C@H](CN(C)S(C)(=O)=O)OCCCC[C@@H](C)O2	x	x	6	x	x	3[16.7 µM]
CC(/C=N/NC(=O)c1cccs1)=C\c1ccco1	72	-5	3	x	39*	2
Cc1ccc(S(=O)(=O)N(C)C[C@H]2Oc3c(NS(=O)(=O)c4ccc(Cl)cc4)cccc3C(=O)N([C@@H](C)CO)C[C@@H]2C)cc1	x	x	-26	x	x	8[16.7 µM]
O=C1N=C(N2CCCCC2)SC1=C1CCCC1	17	-7	x	2	9	-4
CCOC(=O)c1cnn(-c2nc(-c3ccccc3)cs2)c1C(F)(F)F	14	-5	-25	-13	x	-2
CCCN1C(=O)/C(=C\C=C2/Sc3ccccc3N2CCO)SC1=S	-11	-2	-9	2	-18	-3
CCC1CCC(NC(=O)Nc2cccc(OC)c2)CC1 (stereo not drawn)	u	4	-3	21	57*	7
COc1cccc(CN2CC3(C2)[C@H](c2ccccc2)[C@@H](CO)N3Cc2cccc(OC)c2)c1	x	x	0	x	x	x
CCCNC(=O)[C@@H]1[C@@H](CO)[C@@H]2Cn3c(ccc(-c4ccccc4)c3=O)[C@H]1N2Cc1ccccc1F	x	x	-15	x	x	12[16.7 µM]
O=C(CSc1nnc(-c2ccc(F)cc2)o1)NC1CCCCC1	5	x	-1	-5	29	-24
Cc1cccc(NC(=O)c2cc3ccccc3c(=O)o2)n1	57	-13	12	2	52*	5
COCCn1c(NC(=S)NC(=O)C2CC2)cc(=O)[nH]c1=O	11	x	-7	-6	-2	1
O=C(Cc1cccnc1)N[C@H]1CC[C@H](CCn2cc(Cc3ccccc3)nn2)O[C@@H]1CO	x	x	5	x	x	x
Cc1nc(C)c(-c2ccc(SCC(=O)Nc3ccc(C)c(Cl)c3)nn2)s1	4	6	41*	0	-3	-5
Cc1cccc(Cn2cc(SCC(=O)Nc3nccs3)c3ccccc32)c1	68	1	x	x	41*	0
Cc1ccc(S(=O)(=O)N[C@H]2C=C[C@@H](CC(=O)NCCc3ccncc3)O[C@H]2CO)cc1	x	x	16	x	x	x
O=[N+]([O-])c1ccc2c(c1)N([O-])C1(CCCCC1)[N+]2=O	x	x	x	84*	3	x
Cc1onc(-c2ccccc2Cl)c1C(=O)N1CCCCC1	7	-5	-6	0	-3	5
CC(=O)Nc1cc2nn(-c3ccccc3)nc2cc1Cl	30	0	x	0	55*	7
O=C(CSc1ccc(Cl)cc1)Nc1ccc(-c2nc3ccccc3[nH]2)cc1	4	-2	106*	2	x	-20
CN(C)S(=O)(=O)n1cc(/C=C(\NC(=O)c2ccccc2)C(=O)NCCCn2ccnc2)c2ccccc21	13	2	3	10	0	30
CN(C(=O)COc1ccccc1)C1CCS(=O)(=O)C1 (stereo not drawn)	14	-3	2	1	-3	x
O=C(O)c1cc(N/N=C/c2ccc(N3CCOCC3)cc2)ccc1Cl	-47	6	5	10	37*	-3
SMILES	MITF act	Dyrk1A ADPGlo	INS-1E GSIS act	NSD2 HMT inh	Wnt act	miR122 inh
CCCC/C=C/[C@H](c1ccccc1)[C@H](CO)Cc1cccnc1	0	10	104*	x	-5	6
Cc1cc(=O)oc2cc(OCC(=O)NC3CCN(Cc4ccccc4)CC3)ccc12	-2	8	13	2	-1	-4
CCOC(=O)Cc1csc(NC(=O)c2ccc(OC)c(OC)c2)n1	3	-2	55*	1	4	-6
Cc1cc(C(=O)Nc2ccc3ccccc3c2)c(C)o1	70	2	-4	-3	34*	4
NC(=S)NN=C1CCCCCCCCCC1	-20	-2	55*	7	-3	x
Cc1nn(C(=O)c2ccc3c(c2)OCO3)c(N)c1-c1ccccc1	75	-1	x	x	67*	x
Cc1ccc(CS(=O)Cc2ccc(C(=O)NCCc3ccccc3)o2)cc1 (stereo not drawn)	4	4	5	2	-1	x
CCCN1C[C@H](C)[C@@H](OC)CN(C)C(=O)c2ccc(NS(=O)(=O)c3ccccc3)cc2OC[C@H]1C	x	x	-2	x	x	9[16.7 µM]
O=C(C[C@H]1CC[C@H]2[C@@H](COC[C@@H](O)CN2C(=O)Nc2cc(Cl)cc(Cl)c2)O1)N1CCCCC1	x	x	-15	x	x	11[16.7 µM]
CCOC(=O)Nc1ccc(NS(=O)(=O)c2ccc(C)cc2)cc1	x	2	x	27	2	206*
CC1CCN(C(=O)c2cccc(S(=O)(=O)N3CCN(c4ccccc4)CC3)c2)CC1	-2	-2	42*	24	-2	x
CO[C@H]1CN(C)C(=O)c2cc(NC(=O)NC(C)C)ccc2OC[C@@H](C)N(CC2CC2)C[C@H]1C	x	x	-6	x	x	x
COc1ccc(C(=O)C2CCN(C(=O)c3ccc(C)cc3)CC2)cc1	-26	-3	x	-2	-3	1
Cn1cnc(S(=O)(=O)N2CCCCN3[C@H](CO)[C@H](c4ccc(C5=CCCC5)cc4)[C@@H]3C2)c1	x	x	x	x	x	4[16.7 µM]
O=C(c1cccc(F)c1)N1CC2(C1)[C@H](c1ccccc1)[C@H](CO)N2C(=O)C1CCCC1	x	x	-3	x	x	x
CC(C)c1ccc(NC(=O)c2snc3ccc(Cl)cc23)cc1	120*	-4	-7	4	22	40
c1cncc(Nc2nc(-c3cccnc3)cs2)c1	22	32	x	-1	x	0
Cc1ccc(/C=C/C(=O)Nc2ccncc2)o1	15	6	-2	3	x	7
CC(=O)Nc1cccc(NC(=O)c2ccc(C)c([N+](=O)[O-])c2)c1	28	-1	-3	0	58*	13
Cc1ccc2nc(-c3ccc(NC(=O)CSCC(=O)O)cc3)sc2c1	103*	3	2	-2	72*	0
COc1ccc(-c2ccc(SCC(=O)N3CCCC3)nn2)cc1OC	6	-1	81*	1	-6	-3
O=C(CCc1ccccc1)Nc1ccccc1	47	8	5	x	17	x
Clc1ccccc1OCc1nc(-c2ccccn2)no1	24	-2	x	-4	39*	-1
COc1ccc2[nH]c3c(NCCCOC(C)C)ncnc3c2c1	5	9	-13	4	31*	x
COc1cc(/C=C/c2ccccc2)cc(OC)c1	96*	-2	-7	-1	-1	x
Cc1ccc(C)c(-n2c3nc(=O)n(C)c(=O)c-3cc3ccccc32)c1	3	-2	-12	0	-1	x
COC(=O)CCc1nc2c(C#N)c(-c3ccc(Cl)cc3)ccn2n1	-2	-5	23	-2	1	4
CCCC(=O)N1CCC2(CC1)CN(C(=O)C1CCCC1)[C@H](CO)c1[nH]c3cc(OC)ccc3c12	x	x	-13	x	x	x

Assay outcomes deposited in PubChem by Broad Institute.
